Rows were chosen to be rich in hits. Some 0.81% of all compounds tested hit in one or more screens of this group.
TRPML1 inh = human mucolipin-1 channel inhibition. Q9GZU1. TRPML1-inducible cells, Ca2+ dye fluorescence, FDSS; hits give low values; inhibition of EC80 agonist-evoked calcium signal. activity change, negative = inhibition, % (no concentration beside the values). 0.02% of 390,000 active. AID 624415; in the data active = activity change below about -50%; inconclusive = between about -30% and that limit;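 note: stimulus is agonist 54-4 at its EC80 concentration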
Target sequence (Q9GZU1 whole entry, looked up): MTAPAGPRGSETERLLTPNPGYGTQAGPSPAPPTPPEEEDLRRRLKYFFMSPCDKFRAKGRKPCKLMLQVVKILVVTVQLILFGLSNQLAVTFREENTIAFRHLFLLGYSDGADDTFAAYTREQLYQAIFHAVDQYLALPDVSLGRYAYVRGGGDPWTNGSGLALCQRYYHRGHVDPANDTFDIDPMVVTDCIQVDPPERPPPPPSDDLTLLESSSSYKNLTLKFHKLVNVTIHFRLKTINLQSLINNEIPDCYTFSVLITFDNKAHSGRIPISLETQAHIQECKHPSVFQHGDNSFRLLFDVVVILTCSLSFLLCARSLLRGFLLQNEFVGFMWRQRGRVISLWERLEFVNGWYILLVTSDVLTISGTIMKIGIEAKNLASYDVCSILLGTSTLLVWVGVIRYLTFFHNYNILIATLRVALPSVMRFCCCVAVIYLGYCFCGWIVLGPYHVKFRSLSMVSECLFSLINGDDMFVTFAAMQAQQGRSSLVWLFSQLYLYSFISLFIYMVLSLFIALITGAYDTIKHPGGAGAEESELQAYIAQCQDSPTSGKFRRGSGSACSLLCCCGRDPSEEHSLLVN
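Calcium fluorescence in TRPML1-DL cells induced overnight with Tet: a 110 s read after compound pin addition, then a 110 s antagonist read after challenge with 54-4 at 4 uM final (EC80).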
TRHR agonist-1 = activates the human TRH receptor | P34981 | TRHR cells, calcium flux fluo-8, FDSS agonist mode | activation, % at 2 µM | 0.18% of 360,000 active | AID 493084; in the data active = activation above about 30%
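Read-out: compound-evoked intracellular calcium rise in TRHR cells, fluo-8 dye, kinetic FDSS fluorescence at 1 s/cycle following a 10-cycle baseline. Cells cultured overnight before dye loading (30 min–1.5 h, RT).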
TRPML1 agonist = activates the human TRPML1 channel; TRPML1-expressing cells, Ca2+ dye fluorescence, FDSS; AID 624414; activation, % (no concentration beside the values); 0.12% of 410,000 active; in the data active = activation above about 50%; inconclusive = mostly about 30% to 49%
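Calcium fluorescence on an FDSS kinetic reader gave the read-out. Tet-induced TRPML1-DL cells were plated overnight, dye-loaded (Ca8 with quencher, 45-90 min, room temperature, dark), then read 110 s after compound addition, and again 110 s after 4uM final 54-4 (EC80).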
PTAP TSG101 blk = blocks PTAP/TSG101 interaction to inhibit HIV-1 budding; 340,000 tested, under 10 active; Potency, µM (highest dose often 115 µM), most hits filed as inhibitors; Fluorescence polarization, FITC-PTAP peptide / Tsg101 binding; Q99816; active = well fitted inhibition curve with a large enough effect in the main read-out, with a control signal flat, not every such curve was filed as active; inconclusive = small, poorly fitted or top-dose-only effect, or effect the other way, or a change in a side signal; inactive = no such curve, though single readings can be large or run the other way
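Compounds were pin-transferred onto Tsg101 binding domain (10 uM final) in HEPES pH 7.5 buffer, then FITC-PTAP peptide was added at 50 nM final. After 20 min at RT, polarization reported peptide displacement across a qHTS concentration series.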
TRHR enhancer-1 = allosteric enhancers of human TRH receptor; P34981; TRHR cells, fluo-8 calcium fluorescence, EC20 TRH enhancement; enhancement, % at 2 µM; 0.66% of 360,000 active; AID 493056; in the data active = enhancement above about 30%
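TRHR-expressing cells loaded with fluo-8 calcium dye were read kinetically (ex 480/em 530) during compound addition, then stimulated with an EC20 of TRH (10 nM final). Enhancement of the Gq-mediated intracellular calcium response was scored.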
TRHR enhancer-2 = confirmation of human TRH receptor allosteric enhancers. TRH receptor cell assay, enhancer confirmation qHTS. 970 tested, under 10 active. activity change, negative = inhibition, % at 46.1 µM. shares compounds with TRHR enhancer-1;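 note: compound effect scored on response to added TRH at EC20 of 10 nM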
TRHR agonist-2 = human TRH receptor agonism confirmation; shares compounds with TRHR enhancer-1; AID 493078; Potency, µM (highest dose often 46.1 µM), hits mostly activators; TRHR-expressing cells, agonist activation read-out; 8% of 970 active; note: nearly all actives have a fitted effect of over 75% in size
A number is an active result; 0 = inactive; ? = inconclusive; - = not tested or not shown. Unless noted, calls come from the whole dose curve; as a rule, active = well fitted curve in the direction sought with a large enough effect; inconclusive = small, poorly fitted or top-dose-only effect, or another doubt; inactive = no such curve, though single readings can be large; an effect the other way counts as inactive or inconclusive.

SMILES	TRPML1 inh	TRHR agonist-1	TRPML1 agonist	PTAP TSG101 blk	TRHR enhancer-1	TRHR enhancer-2	TRHR agonist-2
CCOC(=O)c1[nH]c(C)c(C(=O)OCC)c1C	0	0	0	0	0	-	-
Cc1ccc2[nH]c(CCN(C)C)c(CC#N)c2c1	0	0	0	0	66	0	?
CCCn1c(=O)c2sccc2n2c(CCCC(=O)NCc3cccnc3)nnc12	0	0	0	0	0	-	-
Nc1c(Br)cc(C=O)cc1Br	-	-	0	-	-	-	-
Cc1ccccc1N1C(=O)c2cccc3c(N(C)CCO)ccc(c23)C1=O	0	41	0	?	0	0	18µM
COc1cccc(NC(=O)c2cc3cccc(OC)c3o/c2=N\O)c1	-	0	-	-	0	-	-
CCCCOc1ccc(C(=O)N/C(=C/C=C/c2ccccc2)C(=O)O)cc1	0	0	0	0	0	0	0
Cn1c(-c2cccc(F)c2)nc2c1c(=O)[nH]c(=O)n2Cc1ccccc1	0	0	0	0	49	0	0
Cc1ccccc1Nc1nc(N)nc(COC(=O)CC2CC3CCC2C3)n1 (configuration not stated)	0	0	0	0	51	0	0
CCc1nc(Nc2ccncc2)c2oc3ccccc3c2n1	0	0	0	0	47	0	0
COc1cccc(NC(=O)c2cc3ccccc3o/c2=N\O)c1	-	0	-	0	49	0	0
CC(=O)COc1ccc2cc(-c3ccccc3)c(=O)oc2c1	0	0	0	0	0	-	-
O=C(Nc1ccccc1)C(=O)c1c[nH]c2ccccc12	0	0	0	0	50	0	0
O=[N+]([O-])c1ccc(/C=C/C2=NN(c3ccccc3)C(c3ccco3)C2)o1 (configuration not stated)	0	40	0	0	0	0	?
CCOC(=O)c1[nH]cnc1C(=O)Nc1ccc(Cl)cc1	0	0	0	0	0	-	-
COc1cc(/C=C2\SC(=S)N(Nc3ccccc3)C2=O)ccc1O	0	35	0	0	0	0	16µM
Cc1ccc2c(C(=O)CNc3nc(C)c(C)s3)c(C)[nH]c2c1	-	-	0	-	-	-	-
CCc1ccc(NC(=S)N2CCN(C)CC2)cc1	0	0	0	0	58	0	0
Cc1sc2ccccc2[n+]1CCCCBr	-	-	0	-	-	-	-
COc1ccc(C2C(C(=O)c3ccco3)=C(O)C(=O)N2c2nnc(C)s2)cc1 (configuration not stated)	0	0	0	0	0	-	-
CC(=O)NC(Cc1ccc(I)cc1)C(=O)NCC(N)C(=O)c1ccccc1 (configuration not stated)	-	-	0	-	-	-	-
C=CCOc1ccc(C2C(C(=O)c3ccco3)=C(O)C(=O)N2c2nnc(C)s2)cc1 (configuration not stated)	0	40	0	0	0	0	0
COc1cc2nc(N3CCCN(C)CC3)nc(N)c2cc1OC	-	-	0	-	-	-	-
CN(CC(=O)O)c1ccc(/C=C2\C=Cc3ccccc32)cc1	-	-	0	-	-	-	-
COc1ccnc(Oc2cc(Cl)cc(Cl)c2)c1C#N	0	0	0	0	0	-	-
SMILES	TRPML1 inh	TRHR agonist-1	TRPML1 agonist	PTAP TSG101 blk	TRHR enhancer-1	TRHR enhancer-2	TRHR agonist-2
O=C(COC(=O)c1cnccn1)Nc1ncc(Cl)cc1Cl	0	0	0	0	0	-	-
C#Cc1nc(Nc2cccc(Cl)c2)nc(NC2CCCC2)n1	-	0	-	-	0	-	-
Brc1ccc(/C=N/Nc2ccc3ccccc3n2)cc1	0	0	0	0	51	0	0
CN(C)c1c(Br)cc(C=O)cc1Br	-	-	0	-	-	-	-
O=C(C[n+]1cc(Br)cc2ccccc21)c1ccc(O)c(O)c1	-	-	0	-	-	-	-
O=C1CC(c2cccs2)Sc2nc3ccccc3n21 (configuration not stated)	0	0	0	0	0	-	-
COc1cccc(NS(=O)(=O)c2ccc3c(c2)N(C(C)=O)CCO3)c1	0	0	0	0	104	0	0
CC(C)CC1=NN2C(=N)/C(=C\c3coc4ccccc4c3=O)C(=O)N=C2S1	0	0	69	?	0	0	2.6µM
Clc1ccccc1-c1nnc2sc(-c3ccc(Br)o3)nn12	0	0	0	0	0	0	0
Cc1c(NC(=O)Cn2nc(C(=O)O)c3ccccc3c2=O)c(=O)n(-c2ccccc2)n1C	0	0	0	0	46	0	0
Cc1ccccc1C(=O)c1cccn1CC(=O)NC(C)CCc1ccccc1 (configuration not stated)	0	0	0	0	0	-	-
COC(=O)c1cc2occc2n1Cc1cccc(C)c1	0	0	0	0	0	-	-
COC(=O)c1ccccc1NC(=O)Cn1nc(C(F)(F)F)c2c1CCCC2	?	0	0	-	57	0	0
C=C1C=C(C(F)F)n2ncc(C(=O)NCc3ccccc3OC)c2N1	-	-	0	-	-	-	-
COc1ccc(OC)c(/C=C2\C=Cc3ccccc32)c1	-	-	0	-	-	-	-
CC(=O)c1ccc(NC(=O)c2cnn3c2NC(=C2CC2)C=C3C(F)F)cc1	-	-	0	-	-	-	-
Cc1ccc(S(=O)(=O)N(CC(=O)N2CCOCC2)c2ccccc2F)cc1	0	0	0	0	0	-	-
Oc1ccc(Br)cc1C1C=C(c2ccc3c(c2)OCO3)NC(c2ccc(F)c(Br)c2)N1 (configuration not stated)	0	0	0	-	0	-	-
O=C(CSc1nc2ccccc2s1)N1c2ccccc2Sc2ccc(C(F)(F)F)cc21	0	0	0	0	58	0	0
Cc1ccc(Cn2cnc3c(cnn3C(C)(C)C)c2=O)cc1F	0	-	0	-	-	-	-
O=C(CCc1nc2ccccc2c(=O)[nH]1)Nc1cc(Cl)ccc1N1CCCC1	0	0	0	0	47	0	0
COc1ccc(N2C(=O)C(CN3CCN(C)CC3)C2c2ccccc2)cc1 (configuration not stated)	0	0	0	0	67	0	0
CCCC(=O)Nc1cccc2c1CCCC2	0	0	0	0	49	0	0
O=C1CC(c2ccccc2)Sc2nc3ccccc3n21 (configuration not stated)	0	0	0	0	42	0	0
CC(=O)Nc1cc(NC(C)=O)c(N=Nc2ccccc2)cc1C	0	0	0	0	63	0	0

Source: PubChem (National Center for Advancing Translational Sciences (NCATS))
